# In PubChem BioAssay (NCI):
# The panel holds about 83,000 compounds, 20% with a hit somewhere; the sample as a whole holds those more often.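 Each cell line was grown in a 96-well plate and treated with one concentration of compound for 48 hours. Values below 10 were considered active.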 Unmarked numbers belong to inactive results. The source made the active and inactive calls.
# Tested on: HL-60(TB) leukemia
# Test: NCI-60 one-dose screen, 48 h (100 = growth as untreated, 0 = no growth, -100 = all killed)
# Conditions: 10 µM unless noted
row,SMILES,growth
1,Cc1nn(-c2ccccc2)c2ncn(CC(=O)N/N=C/c3c[nH]c4ccccc34)c(=O)c12,83.8%
2,Cc1ccc2nc(SCc3ccccc3F)n(-c3ccccc3)c(=O)c2c1,104%
3,COc1ccc(N=Nc2c(N)nn3c(-c4ccc(OC)c(OC)c4)ccnc23)cc1,92%
4,CCN1CCN(Cc2ccc(C(=O)Nc3cccc(Nc4ccc5c(OC)cccc5n4)c3)cc2C(F)(F)F)CC1,-57.1% (active)
5,CC1=C(C(=O)OC(C)C)C(c2ccc(O)cc2)NC(=O)N1 (configuration not stated),90.2%
6,COc1ccc(/C(C)=N/N=C2C(=O)N(C)c3ccc(Br)cc32)cc1S(N)(=O)=O,99%
7,CCCCCCCCCCCCCCCCCCCC(=O)NCCc1c[nH]c2ccc(OC(=O)CCCC(=O)OCCOOCCOOCCOOCCOOCCOOCCOOCCOOCCOOCCOOCCOOCCOOCCOC)cc12,-29.3% (active)
8,CC1[C@H]2[C@H](C[C@H]3[C@@H]4CC=C5c6sc(Nc7cccc(Cl)n7)nc6CC[C@]5(C)[C@H]4CC[C@@]32C)O[C@]12CC[C@@H](C)CO2 (some centres not stated),45.4%
9,C=C1CC[C@@H]2[C@]3(C)COC(c4cn[nH]c4-c4ccc(C)cc4)O[C@@H]3CC[C@@]2(C)[C@@H]1C/C=C1/C(=O)OCC1O (some centres not stated),7.26% (active)
10,O=C(Nc1ccc(Br)cc1)Nc1ccc(-c2ccc3c(c2)NC(=O)/C3=C\c2ccc[nH]2)cc1,33.4%
11,Cc1ccc2c(c1)C(=O)/C(=C/c1ccc([N+](=O)[O-])cc1)S2,107%
12,Fc1ccc(Nc2nnc(-c3c[nH]c4ccccc34)o2)cc1,44.8%
